Test results taken from the supplement of paper PMC4466236.
In all, about 33,000 sequences were measured (“E-score (dimensionless, -0.5 to 0.5)”: median about -0.058, highest 2% from about 0.35 on). The sample holds the highest values, similar sequences and a random draw of the others, so the mix is not that of the screen.

What follows are sequences tested on MvaT (assay: PBM 8-mer E-score (mean of HK and ME arrays) (E-score (dimensionless, -0.5 to 0.5)); higher = stronger relative binding preference).
Summary of the method: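 Reported values are rank-based E-scores, taken as the mean of two universal arrays and parsed with a custom script. Each 8-mer score falls between -0.5 and 0.5. The arrays, ME and HK, were double-stranded 60-mers with a constant 25-mer primer region and a variable 35-mer region covering all 8-mers. They were probed, by an earlier protocol, with full-length P. aeruginosa MvaT carrying an N-terminal glutathione S-transferase fusion.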

Sequence	PBM 8-mer E-score
CCAAATTA	0.228
TAACCTTA	0.0355
GCGAGTCA	-0.112
AACATTAC	0.234
CATTATCA	0.169
ATTATCTA	0.269
ACTTGCAG	0.0173
CTACTATA	0.292
ATCGGCGC	-0.104
AAATAACA	0.336
ACATTAGG	0.0719
AAATATTA	0.438
GATAATAC	0.301
AGCATATA	0.383
CCTATTAG	0.0715
GTATAAAC	0.316
GTAAAAAA	0.137
AGTTATCA	0.242
GCATACCC	0.0205
ATTAAAAA	0.321
ATATAAAG	0.382
TAGTAACA	0.274
AATTTAGA	0.183
GCGTCGCC	-0.203
GGAATTAC	0.149

Sequence	PBM 8-mer E-score
AACTATAT	0.349
ATTAATAA	0.468
TATATTGA	0.387
AAAATACA	0.25
AAATTAGG	0.165
ATGTTTAA	0.391
ATAGAACG	0.0944
CTAATTCA	0.228
GCATTGGA	-0.0184
CCACCCTA	0.0237
AAGTTAGT	0.322
GTAATCTA	0.151
AAATATCC	0.253
AGGAGAAC	-0.112
CAAACTTA	0.272
AAACCATA	0.251
ATAAAAAG	0.348
ATTAAACG	0.284
GTTTAAAC	0.406
TGACTGCA	-0.107
GACCGAAA	-0.0789
CTATTATA	0.44
CTATAAAA	0.171
CAGGGTCG	-0.317
AGCTTCCA	-0.151

Sequence	PBM 8-mer E-score
ACTTATGG	0.206
CTCGCAGC	-0.11
CTAAATAC	0.232
AAGCGGTG	-0.19
CCGCACGA	-0.13
GTGTATTA	0.276
GGATATAA	0.307
CTAAGTTC	0.232
CTTAATAC	0.286
GAAACAAA	0.271
AGCAAAAA	0.0929
AAGTTATC	0.256
AGGCATAA	-0.0265
ACTATAAC	0.334
CAAGCACG	-0.238
AAGTTACT	0.339
CCTTATTC	0.189
ATTGAAAG	0.195
AACATAAC	0.245
AAAATTTT	0.354
CAGTATAA	0.267
AATCGAAC	0.176
CAATACTA	0.172
GCCTCCCC	-0.263
CGCAACCC	-0.0943

Sequence	PBM 8-mer E-score
CTACCCAC	-0.0554
AACTTTAT	0.357
GAATCATA	0.151
CATATCTA	0.122
CCTCAACC	-0.226
CAAACCTA	0.0792
GCATCCCC	-0.212
TCATATAA	0.379
CTTATAAC	0.352
ATTGAAAT	0.27
ATTAAAGA	0.264
AGAAAGGC	-0.118
AATATCAC	0.407
AGTATAGA	0.0904
ATAGTAAA	0.327
CGTTTAAA	0.317
ACTAACTA	0.381
AAGTAATC	0.186
ACAATTAA	0.347
ACTATAAA	0.316
CAAGTATA	0.373
AAAGTAAT	0.373
AAATTACA	0.274
CAGTTATA	0.36
TATAAACA	0.373

Sequence	PBM 8-mer E-score
ATAATTCC	0.254
CTATACAA	0.202
CATTGTGG	-0.0595
TTTATAAA	0.411
AAACAATG	0.201
AGCTGGTA	-0.107
ATTTAAAA	0.377
AACAAAAT	0.35
ACATACAA	0.362
ATATTTGC	0.351
ATAACTAC	0.272
CTTTTGTC	0.0941
AAAGTATG	0.216
GCTGCCAA	-0.0483
CGAAATAC	0.0434
TCGTATAA	0.148
AACATAAT	0.371
TCGATCCA	-0.213
ATGATATG	0.199
CATACAAA	0.206
TAAATAGA	0.291
CGTCCAGA	-0.16
AGGGTACC	-0.343
CCGACTAG	-0.0959
ACCTATGG	-0.149

Sequence	PBM 8-mer E-score
AGAATAAC	0.232
GACATATC	0.113
ATGTAATA	0.317
CGGCACAC	-0.0132
AATATAAC	0.42
CATTAACA	0.274
CAAATAAC	0.341
ATCACGGG	-0.203
AAAATTAG	0.162
AAAGTATT	0.27
ATCGGTAA	-3.6e-06
AAATATAG	0.332
CAAATTAG	0.18
CAATCGGA	-0.0769
GGCGTGGA	-0.173
AACTACCA	0.17
AGCTTGCG	-0.227
GAAATAGA	0.158
TATTAAAA	0.41
CTAACTGA	0.0161
CAAAAATA	0.287
ATATAATG	0.402
GTAGTTAA	0.283
AGTCAGCA	-0.0242
CATTATAG	0.277

Sequence	PBM 8-mer E-score
AATATACC	0.324
TGATTTAA	0.347
AAGTAATG	0.276
AAAAATAG	0.0973
AGGAATTA	0.226
AAAATATC	0.314
ATAAGTAC	0.305
CTCTATTC	-0.0516
ATCTATAA	0.209
CCTATTAC	0.151
ATCTCGAA	-0.0688
CCTGTCCG	-0.203
ATGTAGTC	0.1
ACAGGCAC	-0.193
AAGAATAA	0.368
GTTTAACA	0.281
ACTTTAAT	0.414
TACTCTGA	-0.066
GAAACATA	0.343
ACTAATAG	0.199
AATGATTC	0.144
ATTATTTG	0.351
ACTATTCT	0.208
GCTGTAAC	0.00489
CTTATTCA	0.194

Sequence	PBM 8-mer E-score
AATATTTA	0.45
AATATTAC	0.372
CATATACA	0.275
ACTGGAAG	-0.0943
TAATTGTA	0.305
AACTTTAG	0.211
AAATAAGG	0.322
CCTATTTC	0.0116
ATATATCG	0.442
ACGGGGAT	-0.00987
AATATACG	0.331
GACAAATA	0.297
CGTTAAAA	0.295
CGGCTTGA	-0.132
ATTTACGA	0.167
TATCTACA	0.17
GCTAGGCA	-0.187
ATAAATTC	0.309
TGTATACA	0.351
TGCGGAAA	0.107
CTGAATAA	0.226
AGGGCCTG	-0.226
TGTTAACA	0.33
TATAAGAA	0.369
AGTGCTAT	0.172

Sequence	PBM 8-mer E-score
GTTAAATA	0.396
AGGAGCAG	-0.32
CATACGTA	-0.0616
AATTAAAT	0.452
TCAAACGA	0.0344
CGTGCGGA	-0.146
CCGCAGAC	-0.181
GAAATATC	0.227
AATATAGA	0.365
AAGTTTCA	0.303
ATCCAGAA	0.0751
AAACTATT	0.371
ACAACTTA	0.357
GATAGGAA	-0.0142
ATTTAAAG	0.354
CTATATCC	0.123
AAATAAGA	0.309
CTGATACA	0.0751
ACTTTTTA	0.309
ATATTTAG	0.342
AAAATGAA	0.226
ATTTATCA	0.301
CCACGGTC	-0.022
GTAACTTA	0.37
